Source: PubChem (several laboratories)
Most compounds without a hit are left out; they make up all but 2.9% or so of the library.
MEKK2 mut-MEK5 = signal of MEK5 binding to mutant human MEKK2 PB1 domain; AID 1530; percent response, % at 10 µM; 290,000 tested, 0.35% active; bead flow cytometry, Alexa488-MEK5 binding to MEKK2 mutant; in the data active = percent response above about 24%, passing the limit was not always enough
CRFBP-R2 agonist = CRF-BP/CRF-R2 complex agonism; activation, % at 13.2 µM; 350,000 tested, 0.46% active; HEK293 CRF-R2/CRF-BP, calcium dye fluorescence (FLIPR); percent of saturating CRF peptide response;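 active = activation of at least 50%, plus an integration ratio under a set limit after plate pattern correction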
ABCB6 inh 2 = inhibitors of human ABC transporter ABCB6; Q9NP58; K562-ABCB6 porphyrin accumulation, flow cytometry, 1 h; active compounds read low; fluorescence ratio to DMSO, % at 10 µM; 360,000 tested, 0.19% active;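 active = fluorescence ratio to DMSO below 75%, the collection mean minus 3 SD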;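 note: signal is porphyrin accumulated inside mitochondria; lower ratio means ABCB6 inhibition with less porphyrin fluorescence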
Target sequence (Q9NP58 whole entry, looked up): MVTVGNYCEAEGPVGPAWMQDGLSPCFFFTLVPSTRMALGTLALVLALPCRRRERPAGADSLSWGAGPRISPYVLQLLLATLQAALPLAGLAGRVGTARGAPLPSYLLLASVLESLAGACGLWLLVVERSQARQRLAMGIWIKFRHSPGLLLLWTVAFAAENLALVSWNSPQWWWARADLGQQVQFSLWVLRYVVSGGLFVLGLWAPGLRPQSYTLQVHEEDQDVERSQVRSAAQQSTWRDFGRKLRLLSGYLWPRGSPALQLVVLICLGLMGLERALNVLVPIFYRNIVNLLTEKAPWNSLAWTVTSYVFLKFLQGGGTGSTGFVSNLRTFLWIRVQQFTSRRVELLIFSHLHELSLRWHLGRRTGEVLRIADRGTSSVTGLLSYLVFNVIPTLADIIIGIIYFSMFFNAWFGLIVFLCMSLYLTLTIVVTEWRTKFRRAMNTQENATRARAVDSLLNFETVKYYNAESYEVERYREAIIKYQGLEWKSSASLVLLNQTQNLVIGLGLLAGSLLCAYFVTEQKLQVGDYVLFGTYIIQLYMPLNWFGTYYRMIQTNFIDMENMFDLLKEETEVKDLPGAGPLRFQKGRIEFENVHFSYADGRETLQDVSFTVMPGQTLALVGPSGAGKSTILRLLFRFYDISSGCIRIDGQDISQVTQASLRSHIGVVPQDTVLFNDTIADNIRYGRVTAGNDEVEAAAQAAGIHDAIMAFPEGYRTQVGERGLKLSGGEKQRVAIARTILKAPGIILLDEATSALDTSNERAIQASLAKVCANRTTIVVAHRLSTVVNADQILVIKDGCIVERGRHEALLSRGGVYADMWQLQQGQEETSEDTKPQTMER
CRFR2-BP antag = CRF-BP/CRF-R2 complex antagonism; HEK293 CRF-R2/CRF-BP, CRF-induced calcium fluorescence; inhibition, % at 11.8 µM; 350,000 tested, 0.59% active;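 active = inhibition of the ligand-induced calcium signal above about 50% at the single tested concentration, limit read from the data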
MEKK2 WT-MEK5 = raises or lowers MEK5 binding to wildtype human MEKK2 PB1 domain | binding response (% of control), % at 10 µM | bead flow cytometry, Alexa488-MEK5 binding to MEKK2 WT; actives lie on both sides | Q9Y2U5 | 290,000 tested, 1.1% active; in the data active = binding response below about 67% or above about 130%
MEKK3 PB1 HTS = MEKK3-MEK5 PB1 interaction, increase or decrease. Q99759. bead-based flow cytometry, Alexa488-MEK5 binding to MEKK3; actives lie on both sides; 0 = blocked by unlabeled MEK5, 100 = vehicle. binding response (% of control), % at 10 µM. 290,000 tested, 1.4% active. AID 1529;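 active = binding response more than 3 SD above or below the average of its plate-row segment, actives on both sides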;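 note: Alexa488 bead fluorescence after subtracting the streptavidin-only scavenger bead signal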
Each line names hits and unclear results; the compound was inactive in the other large screens; [ ] = dose if it differs, or a comment.

CCn1cc(CN2CCCC(C(=O)Nc3cccc(-c4cc5ccccc5[nH]4)c3)C2)cn1 (stereo not drawn)	MEKK2 WT-MEK5 147
Cc1sc2ncnc(Sc3ccccc3C(=O)Nc3ccc(C#N)cc3)c2c1C	CRFR2-BP antag 61
O=C(Cn1nc(-c2ccccc2)ccc1=O)N1CCOCC1	none
Cc1cccc(NC(=O)C2CC2c2ccccc2)c1C (stereo not drawn)	CRFBP-R2 agonist 70
CN1C(c2ccc(F)cc2)=CS/C1=C(/C#N)c1nnc(N2CCOCC2)n1-c1ccccc1	CRFR2-BP antag 95
Cc1ccccc1CS(=O)(=O)CCC(=O)NCc1ccc(F)cc1Cl	none
CC(=O)c1ccc(N2CCN(C(=O)c3ccc(C(=O)c4ccccc4)cc3)CC2)cc1	none (no result: MEKK2 mut-MEK5, MEKK2 WT-MEK5, MEKK3 PB1 HTS)
CC(C)/C=C1\CC/C(=C\c2ccc(N(C)C)cc2)C1=O	CRFBP-R2 agonist 166.0
CCOC(=O)c1c(NC(=O)COc2ccccc2C#N)sc2c1CC(C)(C)NC2(C)C	MEKK2 WT-MEK5 134
CN(CCCC[C@H](CNCc1ccc(-c2ccccc2)cc1)N1C[C@H](c2ccccc2)N(CCc2ccc(Cl)c(Cl)c2)C(=O)C1=O)Cc1ccc(-c2ccccc2)cc1	MEKK2 mut-MEK5 78, MEKK2 WT-MEK5 228 (no result: CRFBP-R2 agonist, ABCB6 inh 2, CRFR2-BP antag)
Cc1ccc2cccc(Oc3ncnc4scc(-c5ccccc5)c34)c2n1	CRFR2-BP antag 66
CC1=CC(C)(C)N(C(=O)CSc2nnc(N)s2)c2ccccc21	CRFBP-R2 agonist 53
O=C(NNC(=S)Nc1ccc(Cl)cc1)c1ccccc1OC(F)F	CRFBP-R2 agonist 51.1
Cc1ccc(C(=O)Cc2ccccc2)c(O)c1	none (no result: MEKK2 mut-MEK5, MEKK2 WT-MEK5, MEKK3 PB1 HTS)
CCCN(CC(=O)Nc1ccc(Cl)cc1Cl)C(=O)c1ccc(=O)[nH]c1	none
Cc1cc(C)cc(NC(=O)C2CCCN(c3nccc(C)n3)C2)c1 (stereo not drawn)	CRFR2-BP antag 54
Cc1ccc(NC(=O)c2ccc(=O)[nH]c2)cc1S(=O)(=O)N1CCCCC1	none
CC(C)OC(=O)c1c2c(n3ccccc13)C(=O)c1ccccc1C2=O	CRFBP-R2 agonist 182, MEKK2 WT-MEK5 35[inhibitor]
CCN1CCN(Cc2ccc(NC(=O)c3ccc(C)c(NC(=O)c4nccn4C)c3)cc2C(F)(F)F)CC1	none
COc1ccc(CCN(C)C(=O)CSc2nc3ccccc3c(=O)n2CC2CCCO2)cc1OC (stereo not drawn)	none (no result: MEKK2 mut-MEK5, MEKK2 WT-MEK5, MEKK3 PB1 HTS)
COC(=O)c1cc2c(C)c(C)c3ccccn3c-2c1C(=O)OC	none
CCOC(=O)C1CCN(c2ccc(Cl)nn2)CC1	MEKK2 WT-MEK5 -3.0
O=C(Nc1ccc(S(=O)(=O)N2CCCC2)cc1)c1cncc(Br)c1	none (no result: MEKK2 mut-MEK5, MEKK2 WT-MEK5, MEKK3 PB1 HTS)
O=C(Cc1ccc([N+](=O)[O-])cc1)Nc1cccc(C(=O)N2CCCCC2)c1	none (no result: MEKK2 mut-MEK5, MEKK2 WT-MEK5, MEKK3 PB1 HTS)
Cc1cc(C)cc(NC(=O)c2ccc(N3C(=O)C4CCCCC4C3=O)cc2)c1 (stereo not drawn)	CRFR2-BP antag 75
Nc1ccc(-c2c3ccc(=O)cc-3oc3cc(O)ccc23)cc1C(=O)O	MEKK2 mut-MEK5 27
N#C/C(=N\Nc1ccc(Cl)cc1)C(=O)c1ccccc1	CRFR2-BP antag 83
CCOC(=O)C1C(=O)C=C(/C=C/c2ccc(N(C)C)cc2)CC1c1ccccc1 (stereo not drawn)	MEKK2 mut-MEK5 51, CRFBP-R2 agonist 292, MEKK2 WT-MEK5 42
CCCc1ccc(C(C)NC(=S)NCc2ccc(F)cc2)cc1 (stereo not drawn)	CRFBP-R2 agonist 53
O=C(CCC(=O)c1cccs1)NCc1ccc(Cl)cc1	none
O=c1c2ccccc2nc(-c2ccc(Cl)c(Cl)c2)n1O	CRFBP-R2 agonist 55
O=C(Nc1nc2ccccc2s1)c1cccc(S(=O)(=O)N2CCc3ccccc32)c1	none
O=[N+]([O-])c1ccccc1S(=O)(=O)N1CCCC(C(F)(F)F)C1 (stereo not drawn)	none
COC(=O)CN1C(=O)S/C(=C/c2ccc(N3CCCCC3)o2)C1=O	CRFBP-R2 agonist 57
CC(=O)Nc1cccc(-n2nnc(SCC(N)=O)n2)c1	none
C[C@@H]1CC[C@]2(C(=O)O[C@@H]3O[C@H](CO)[C@@H](O)[C@H](O)[C@H]3O)CC[C@]3(C)C(=CCC4[C@@]5(C)CC[C@H](O[C@@H]6OC[C@H](O)[C@H](O[C@@H]7O[C@H](CO)[C@@H](O)[C@H](O)[C@H]7O)[C@H]6O)C(C)(C)C5CC[C@]43C)C2[C@]1(C)O (stereo partly drawn)	none (no result: MEKK2 mut-MEK5, MEKK2 WT-MEK5, MEKK3 PB1 HTS)
N#C/C(=C(/O)c1cccc(F)c1)c1nc2ccccc2s1	CRFBP-R2 agonist 51
O=C(CCn1c(=O)c2cccn2c2cccnc21)NCCCN1CCN(c2ccc(F)cc2)CC1	none (no result: MEKK2 mut-MEK5, MEKK2 WT-MEK5, MEKK3 PB1 HTS)
